Measurements as given in the supplement of paper PMC6897291.
Where a name gives a salt, the structure may show the parent alone.

Key:
U-2932 [1] = experiment: growth inhibition by drug alone (1 - RLU/untreated control) (fraction); higher = stronger inhibition; details: 177Lu-lilotomab satetraxetan 0 ug/ml
Procedure, shortened: (§1)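 RIVA or U-2932 cells were left untreated or pretreated for 18 h with a radiolabelled anti-CD37 antibody conjugate (~600 MBq/mg) at 0.5 µg/ml for RIVA or 1 µg/ml for U-2932. The cells were then washed and seeded at 3,000 cells/well on plates pre-printed with the Selleck Cambridge Cancer Compound library, dosed at 10/100 nM for RIVA and 10/1,000 nM for U-2932. From day 3, RealTime-Glo luminescence was read daily after 1 h at 37°C. Growth inhibition was taken as one minus RLU over the mean of the untreated no-drug wells, of which there were 48 per plate.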

RIVA [2] = experiment: as above; details: 177Lu-lilotomab satetraxetan 0 ug/ml
Procedure, shortened: as §1

U-2932 [3] = experiment: growth inhibition by drug plus 177Lu-lilotomab satetraxetan (1 - RLU/untreated control) (fraction); higher = stronger inhibition; details: 177Lu-lilotomab satetraxetan 1 ug/ml
Procedure, shortened: as §1

RIVA [4] = experiment: as above; details: 177Lu-lilotomab satetraxetan 0.5 ug/ml
Procedure, shortened: as §1

| Compound | growth inhibition by drug alone (U-2932 [1]; 10 nM, time (day): 3) | growth inhibition by drug alone (U-2932 [1]; 10 nM, time (day): 4) | growth inhibition by drug alone (U-2932 [1]; 10 nM, time (day): 5) | growth inhibition by drug alone (U-2932 [1]; 10 nM, time (day): 6) | growth inhibition by drug alone (U-2932 [1]; 1000 nM, time (day): 3) | growth inhibition by drug alone (U-2932 [1]; 1000 nM, time (day): 4) | growth inhibition by drug alone (U-2932 [1]; 1000 nM, time (day): 5) | growth inhibition by drug alone (U-2932 [1]; 1000 nM, time (day): 6) | growth inhibition by drug alone (RIVA [2]; 10 nM, time (day): 3) | growth inhibition by drug alone (RIVA [2]; 10 nM, time (day): 4) | growth inhibition by drug alone (RIVA [2]; 10 nM, time (day): 5) | growth inhibition by drug alone (RIVA [2]; 10 nM, time (day): 6) | growth inhibition by drug alone (RIVA [2]; 100 nM, time (day): 3) | growth inhibition by drug alone (RIVA [2]; 100 nM, time (day): 4) | growth inhibition by drug alone (RIVA [2]; 100 nM, time (day): 5) | growth inhibition by drug alone (RIVA [2]; 100 nM, time (day): 6) | growth inhibition by drug plus 177Lu-lilotomab satetraxetan (U-2932 [3]; 10 nM, time (day): 3) | growth inhibition by drug plus 177Lu-lilotomab satetraxetan (U-2932 [3]; 10 nM, time (day): 4) | growth inhibition by drug plus 177Lu-lilotomab satetraxetan (U-2932 [3]; 10 nM, time (day): 5) | growth inhibition by drug plus 177Lu-lilotomab satetraxetan (U-2932 [3]; 10 nM, time (day): 6) | growth inhibition by drug plus 177Lu-lilotomab satetraxetan (U-2932 [3]; 1000 nM, time (day): 3) | growth inhibition by drug plus 177Lu-lilotomab satetraxetan (U-2932 [3]; 1000 nM, time (day): 4) | growth inhibition by drug plus 177Lu-lilotomab satetraxetan (U-2932 [3]; 1000 nM, time (day): 5) | growth inhibition by drug plus 177Lu-lilotomab satetraxetan (U-2932 [3]; 1000 nM, time (day): 6) | growth inhibition by drug plus 177Lu-lilotomab satetraxetan (RIVA [4]; 10 nM, time (day): 3) | growth inhibition by drug plus 177Lu-lilotomab satetraxetan (RIVA [4]; 10 nM, time (day): 4) | growth inhibition by drug plus 177Lu-lilotomab satetraxetan (RIVA [4]; 10 nM, time (day): 5) | growth inhibition by drug plus 177Lu-lilotomab satetraxetan (RIVA [4]; 10 nM, time (day): 6) | growth inhibition by drug plus 177Lu-lilotomab satetraxetan (RIVA [4]; 100 nM, time (day): 3) | growth inhibition by drug plus 177Lu-lilotomab satetraxetan (RIVA [4]; 100 nM, time (day): 4) | growth inhibition by drug plus 177Lu-lilotomab satetraxetan (RIVA [4]; 100 nM, time (day): 5) | growth inhibition by drug plus 177Lu-lilotomab satetraxetan (RIVA [4]; 100 nM, time (day): 6) |
| --- | --- | --- | --- | --- | --- | --- | --- | --- | --- | --- | --- | --- | --- | --- | --- | --- | --- | --- | --- | --- | --- | --- | --- | --- | --- | --- | --- | --- | --- | --- | --- | --- |
| CCc1cc(-c2n[nH]c(C)c2-c2ccc3c(c2)OCCO3)c(O)cc1O | 0.113 | 0.047 | -0.0381 | -0.212 | 0.0202 | -0.0494 | -0.116 | -0.126 | -0.0752 | -0.183 | -0.489 | -0.797 | -0.563 | -0.433 | -0.46 | -0.629 | 0.0102 | 0.053 | 0.0491 | 0.0788 | 0.0475 | 0.0422 | 0.0841 | 0.183 | 0.478 | 0.547 | 0.565 | 0.581 | 0.363 | 0.462 | 0.473 | 0.48 |
| Nc1cc(C(F)(F)F)c(-c2cc(N3CCOCC3)nc(N3CCOCC3)n2)cn1 | -0.0505 | -0.0268 | -0.042 | 0.0241 | 0.632 | 0.62 | 0.563 | 0.519 | -0.24 | -0.261 | -0.283 | -0.377 | -0.244 | -0.324 | -0.245 | -0.359 | -0.138 | -0.0899 | -0.0958 | -0.0143 | 0.508 | 0.421 | 0.403 | 0.455 | 0.268 | 0.424 | 0.461 | 0.48 | 0.33 | 0.394 | 0.402 | 0.384 |
| CCc1c2c(nc3ccc(OC(=O)N4CCC(N5CCCCC5)CC4)cc13)-c1cc3c(c(=O)n1C2)COC(=O)[C@]3(O)CC [Irinotecan HCl Trihydrate (Campto)] | -0.0148 | -0.0323 | -0.109 | -0.0905 | 0.841 | 0.921 | 0.96 | 0.976 | -0.0524 | -0.159 | -0.223 | -0.511 | -0.259 | -0.163 | -0.0382 | 0.00676 | 0.0165 | 0.04 | 0.0458 | 0.118 | 0.839 | 0.928 | 0.965 | 0.98 | 0.219 | 0.422 | 0.475 | 0.51 | 0.485 | 0.649 | 0.699 | 0.741 |
| Nc1ccc(-c2ccc3ncc4ccc(=O)n(-c5cccc(C(F)(F)F)c5)c4c3c2)cn1 [Torin 2] | 0.465 | 0.318 | 0.24 | 0.244 | 0.937 | 0.963 | 0.974 | 0.981 | 0.402 | 0.267 | 0.158 | -0.141 | 0.769 | 0.804 | 0.808 | 0.781 | 0.305 | 0.238 | 0.247 | 0.312 | 0.953 | 0.97 | 0.98 | 0.986 | 0.613 | 0.549 | 0.527 | 0.515 | 0.838 | 0.874 | 0.881 | 0.887 |
| CN(C)Cc1ccc(-c2nc3cccc4c3n2CCNC4=O)cc1 | 0.121 | 0.0696 | -0.0285 | -0.000931 | 0.038 | 0.056 | -0.00883 | -0.203 | -0.0131 | 0.0265 | -0.0439 | -0.223 | -0.0162 | 0.0398 | 0.00266 | -0.0877 | 0.00803 | 0.0491 | 0.0539 | 0.0786 | 0.0336 | 0.127 | 0.116 | 0.183 |  |  |  |  |  |  |  |  |
| Nc1ccc(C(=O)Nc2cccc(-c3nc(N4CCOCC4)c4oc5ncccc5c4n3)c2)cn1 | 0.123 | 0.0927 | 0.0179 | -0.0139 | 0.195 | 0.203 | 0.118 | 0.206 | -0.00332 | -0.02 | -0.0954 | -0.385 | 0.0916 | 0.0201 | 0.0261 | -0.0381 | 0.00496 | 0.0368 | 0.0937 | 0.133 | 0.163 | 0.259 | 0.223 | 0.329 | 0.467 | 0.548 | 0.558 | 0.579 | 0.541 | 0.566 | 0.558 | 0.533 |
| CNC(=O)[C@@H](NC(=O)[C@H](CC(C)C)[C@H](O)C(=O)NO)C(C)(C)C [Marimastat] | -0.0984 | -0.0992 | -0.103 | -0.269 | -0.124 | -0.117 | -0.167 | -0.336 | -0.274 | -0.343 | -0.475 | -0.556 | -0.508 | -0.486 | -0.476 | -0.599 | -0.127 | -0.0607 | 0.00218 | 0.096 | -0.0404 | -0.014 | 0.0136 | 0.157 | 0.34 | 0.438 | 0.469 | 0.492 | 0.34 | 0.431 | 0.449 | 0.457 |
| Cc1nn(-c2ccccc2)c(C)c1C=NN1CCN(Cc2ccccc2)CC1 | 0.0133 | 0.025 | 0.0751 | 0.189 | -0.168 | -0.0669 | -0.0956 | -0.16 | -0.144 | -0.164 | -0.201 | -0.467 | -0.163 | -0.151 | -0.201 | -0.307 | -0.0548 | -0.0219 | 0.00875 | 0.104 | -0.251 | -0.05 | -0.0247 | -0.0474 |  |  |  |  |  |  |  |  |
